# The supplement of paper PMC12350171
# Counter-ions that a name gives are not always drawn. Values without a mark were called inactive.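 How the source made its calls: active = AUC significantly below DMSO controls by Student t-fit with adjusted P under 0.01; inactive = not significantly reduced.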
# Tested on: Haemophilus parainfluenzae
# Assay: growth AUC normalised to DMSO control (fraction of control); higher = less growth inhibition, active = hit call of the paper
# Details: 20 µM
# In short: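 For the AUC endpoint, growth curves were integrated by the trapezoidal rule up to the exponential-to-stationary transition and normalised to DMSO controls on the same plate. The curves came from OD578 readings taken hourly for 24 h, in three biological replicates. Pathogens had been passaged anaerobically twice and inoculated at an OD578 of 0.01 into pre-reduced mGAM plates carrying 20 μM compound and 1% DMSO, sealed with breathable membranes. Medium for Haemophilus parainfluenzae also contained hemin and NAD.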
row,SMILES,growth AUC normalised to DMSO control
1,CC1=C(/C=C/C(C)=C/C=C/C(C)=C\C(=O)O)C(C)(C)CCC1 [Isotretinoin],1.02
2,CC(C(=O)O)c1ccc(-c2ccccc2)c(F)c1 (centres undefined) [Flurbiprofen],0.943
3,CN1CCN(CCCN2c3ccccc3Sc3ccc(S(=O)(=O)N(C)C)cc32)CC1 [Thioproperazine dimesylate],1.01
4,CO[C@@]1(NC(=O)C2SC(=C(C(N)=O)C(=O)O)S2)C(=O)N2C(C(=O)O)=C(CSc3nnnn3C)CS[C@@H]21 (some centres undefined) [Cefotetan],0.0395 (active)
5,CC(NCCC(c1ccccc1)c1ccccc1)c1ccccc1 (centres undefined) [Fendiline hydrochloride],0.986
6,NC(=O)N1c2ccccc2CC(=O)c2ccccc21 [Oxcarbazepine],0.954
7,c1ccc(C2CN3CCSC3=N2)cc1 (centres undefined) [Tetramisole hydrochloride],0.997
8,COc1ccc(C(=O)c2ccccc2O)c(O)c1 [Dioxybenzone],0.992
9,CC1c2cccc(O)c2C(O)=C2C(=O)C3(O)C(O)=C(C(N)=O)C(=O)C(N(C)C)C3C(O)C21 (centres undefined) [Doxycycline hydrochloride],0.0238 (active)
10,CCCCc1oc2ccccc2c1C(=O)c1cc(I)c(OCCN(CC)CC)c(I)c1 [Amiodarone hydrochloride],0.96
11,CCN(CC)CCNC(=O)c1cc(S(C)(=O)=O)ccc1OC [Tiapride hydrochloride],0.993
12,NS(=O)(=O)c1cc2c(cc1C(F)(F)F)NC(Cc1ccccc1)NS2(=O)=O (centres undefined) [Bendroflumethiazide],1.02
13,Cc1ccc(/C(=C\CN2CCCC2)c2ccccn2)cc1 [Triprolidine hydrochloride],0.961
14,CN(Cc1ccc(C(C)(C)C)cc1)Cc1cccc2ccccc12 [Butenafine hydrochloride],0.913
15,Cc1cc2cc3c(C)cc(=O)oc3c(C)c2o1 [Trioxsalen],1.02
16,CC(C)(Oc1ccc(C2CC2(Cl)Cl)cc1)C(=O)O (centres undefined) [Ciprofibrate],1.01
17,COCCOC(=O)C1=C(C)NC(C)=C(C(=O)OC(C)C)C1c1cccc([N+](=O)[O-])c1 (centres undefined) [Nimodipine],0.959
18,O=C(O)c1cc(-c2ccc(F)cc2F)ccc1O [Diflunisal],0.916
19,Cc1cccc(Nc2ccncc2S(=O)(=O)NC(=O)NC(C)C)c1 [Torsemide],0.978
20,CCCCCCCCCCCCCCCC[N+](C)(C)CCN(Cc1ccc(OC)cc1)c1ncccn1 [Thonzonium bromide],0.978

row,SMILES,growth AUC normalised to DMSO control
1,COc1cnc(NS(=O)(=O)c2ccc(N)cc2)nc1 [Sulfameter],0.98
2,COCCCOc1ccnc(C[S+]([O-])c2nc3ccccc3[nH]2)c1C (centres undefined) [Rabeprazole sodium salt],0.985
3,CC12CC3CC(C)(C1)CC(N)(C3)C2 [Memantine hydrochloride],0.986
4,COc1cc(-c2ccc(=O)[nH]n2)ccc1OC(F)F [Zardaverine],1.02
5,CC(C)(C)NCC(O)COc1cccc2c1CCC(=O)N2 (centres undefined) [Carteolol hydrochloride],0.985
6,NNc1nncc2ccccc12 [Hydralazine hydrochloride],1.03
7,NC(=O)c1cnccn1 [Pyrazinamide],0.979
8,CC(C)[N+](C)(CCOC(=O)C1c2ccccc2Oc2ccccc21)C(C)C [Propantheline bromide],0.988
9,Cc1cc(C(C)(C)C)cc(C)c1CC1=NCCN1 [Xylometazoline hydrochloride],0.996
10,CN(C)CC/C=C1\c2ccccc2CSc2ccccc21 [Dosulepin hydrochloride],0.865
11,CN(CCCCCCCCCCN(C)C(=O)Oc1cccc([N+](C)(C)C)c1)C(=O)Oc1cccc([N+](C)(C)C)c1 [Demecarium bromide],0.923
12,CCCc1nc2c(C)cc(-c3nc4ccccc4n3C)cc2n1Cc1ccc(-c2ccccc2C(=O)O)cc1 [Telmisartan],1.03
13,CC(=O)c1ccc2c(c1)N(CCCN1CCC(CCO)CC1)c1ccccc1S2 [Piperacetazine],1.09
14,N[C@@H]1CONC1=O [D-cycloserine],1.04
15,NCC[C@H](O)C(=O)N[C@@H]1C[C@H](N)[C@@H](O[C@H]2O[C@H](CN)[C@@H](O)[C@H](O)[C@H]2O)[C@H](O)[C@H]1O[C@H]1O[C@H](CO)[C@@H](O)[C@H](N)[C@H]1O [Amikacin hydrate],0.0269 (active)
16,CC(C(=O)O)c1ccc2c(c1)Cc1cccnc1O2 (centres undefined) [Pranoprofen],0.985
17,Nc1ccc(C(=O)O)c(O)c1 [Aminosalicylic acid],1.09
18,Cn1nnc2c(C(N)=O)ncn2c1=O [Temozolomide],0.975
19,COc1cc2nc(N3CCN(C(=O)C4CCCO4)CC3)nc(N)c2cc1OC (centres undefined) [Terazosin hydrochloride],0.978
